Screens deposited in PubChem by NMMLSC.
Sampled rows, rich in hits. Any-hit rate of the full collection: about 1.2%.
RGS4-Gao reg: modulates binding of RGS4 to human Galphao | Multiplexed bead flow cytometry; actives lie on both sides | binding response (% of control), % at 10 µM | 220,000 compounds, 0.33% hits | P09471; in the data active = binding response below about 49% or above about 150%; inactive = in between;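 also: fluorescent Galphao activated with aluminum fluoride binding bead-coupled RGS4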
Target sequence (P09471 whole entry, looked up): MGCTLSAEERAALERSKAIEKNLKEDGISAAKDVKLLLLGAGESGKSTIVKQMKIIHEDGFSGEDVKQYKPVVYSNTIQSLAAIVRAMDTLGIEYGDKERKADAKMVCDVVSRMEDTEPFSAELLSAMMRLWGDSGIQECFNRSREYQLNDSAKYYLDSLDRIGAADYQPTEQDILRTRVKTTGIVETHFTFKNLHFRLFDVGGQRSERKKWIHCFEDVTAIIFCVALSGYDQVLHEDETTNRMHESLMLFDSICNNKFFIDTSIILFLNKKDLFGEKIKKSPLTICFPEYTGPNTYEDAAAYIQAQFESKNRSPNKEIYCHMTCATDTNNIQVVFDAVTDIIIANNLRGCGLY
Avidin fluor: avidin bead compound fluorescence profile; AID 1775; fluorescence (KMESF) at 10 µM; 220,000 compounds, 0.38% hits; Avidin beads, compound fluorescence 488/530 nm, flow cytometry; hits give high values; in the data active = fluorescence above about 47
GSH bead fluor: GSH bead compound fluorescence profile; AID 1776; GSH beads flow cytometry, compound fluorescence 488/530 nm; hits give high values; fluorescence (KMESF) at 10 µM; 190,000 compounds, 0.25% hits; in the data active = fluorescence above about 89;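 also: glutathione beads carrying GST-tagged Bcl family fusion proteins plus one bare bead set; values are compound well signal with DMSO vehicle wells as background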
RGS16-Gao HTS: regulators of human RGS16-Galphao interaction. 220,000 compounds, 0.38% hits. O15492+P09471. bead-based flow cytometry RGS16-Galphao binding, fluorescence; actives lie on both sides. binding response (% of control), % at 10 µM. AID 1441;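 also: Galphao activated by GDP with aluminum fluoride before binding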
Target sequence (O15492 whole entry, looked up): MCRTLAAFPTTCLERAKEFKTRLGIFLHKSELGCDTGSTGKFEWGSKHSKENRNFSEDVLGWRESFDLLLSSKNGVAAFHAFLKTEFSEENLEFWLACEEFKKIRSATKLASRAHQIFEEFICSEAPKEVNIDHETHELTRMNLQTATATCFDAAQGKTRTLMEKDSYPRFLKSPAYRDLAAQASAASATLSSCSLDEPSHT
Target sequence (P09471 whole entry, looked up): as the sequence (P09471 whole entry, looked up) above
RGS7-Gao: modulates binding of RGS7 to human Galphao; P09471; Multiplexed bead flow cytometry; actives lie on both sides; binding response (% of control), % at 10 µM; 220,000 compounds, 0.35% hits; AID 1439; in the data active = binding response below about 49% or above about 150%; inconclusive = no clear call, values can overlap the other calls; inactive = in between;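 also: fluorescent Galphao held in activated GDP-AlF4 state binding bead-coupled RGS7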
RGS8-Gao: human RGS8-Galphao interaction regulation; AID 1423; P09471; multiplexed bead flow cytometry, RGS8-Galphao binding; actives lie on both sides; 220,000 compounds, 0.34% hits; response (percent of control binding), % at 10 µM; in the data active = response below about 60% or above about 140%; inactive = in between;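 also: Galphao activated as the GDP aluminium fluoride complex binding bead-coupled RGS8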
RGS-Gao: modulates binding between human RGS4 and Galphao | shares compounds with RGS16-Gao HTS | RGS4–Galpha-o binding response, % at 10 µM | multiplexed bead flow cytometry, RGS–Galpha-o binding | 1,600 compounds, 99% hits;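 also: fluorescently labeled Galpha-o bound to GDP with aluminium fluoride binding biotinylated RGS beads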
Avidin counter: counter-screen: compounds disrupting biotin binding to avidin beads; shares compounds with RGS16-Gao HTS; streptavidin beads, fluorescein-biotin binding, flow cytometry; inhibition, % at 10 µM; 1,700 tested, under 10 active; AID 1783;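 active = inhibition above 50%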;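 also: median green fluorescence of gated singlet beads compared with DMSO control wells; 0% = DMSO wells and 100% = complete loss of bead fluorescence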
RGS8-Gao confirm: RGS8-Galphao interaction regulation, single point confirmation | bead-based flow cytometry RGS8-Galphao binding, fluorescence; actives lie on both sides | binding response (% of control), % at 10 µM | shares compounds with RGS16-Gao HTS | AID 1836 | 1,700 compounds, 3% hits; in the data active = binding response below about 72% or above about 130%; inactive = in between;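 also: Galphao activated as GDP AlF4 complex before binding bead RGS8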
RGS7-Gao confirm: confirmation of regulators of human RGS7-Galphao interaction; bead-based flow cytometry RGS7-Galphao binding; actives lie on both sides; response (percent of control binding), % at 10 µM; shares compounds with RGS16-Gao HTS; 1,700 compounds, 7.8% hits; in the data active = response below about 75% or above about 130%; inactive = in between;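 also: fluorescent Galphao activated with GDP and aluminum fluoride binding bead-coupled RGS7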
RGS16-Gao conf: RGS16-Galphao interaction regulation, single point confirmation. response (% of control binding), % at 10 µM. shares compounds with RGS16-Gao HTS. bead-based flow cytometry, RGS16-Galphao binding; actives lie on both sides. 1,700 compounds, 4% hits; in the data active = response below about 74% or above about 130%; inactive = in between;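 also: Galphao activated as the GDP aluminium fluoride complex binding bead-coupled RGS16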
RGS4-Gao single: confirmation of regulators of human RGS4-Galphao interaction; RGS4-Galphao binding, multiplexed bead flow cytometry; actives lie on both sides; shares compounds with RGS16-Gao HTS; 1,700 compounds, 4% hits; binding response (% of control), % at 10 µM; in the data active = binding response below about 74% or above about 130%; inactive = in between
RGS19-Gao single: RGS19-Galphao interaction regulation, single point confirmation; 1,700 compounds, 5% hits; bead-based flow cytometry RGS19-Galphao binding; actives lie on both sides; shares compounds with RGS16-Gao HTS; response (percent of control binding), % at 10 µM; AID 1841; in the data active = response below about 50% or above about 160%; inactive = in between;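 also: 100% = no compound control and 0% = blank background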
* marks the source's active call; other numbers are inactive results; u = inconclusive; x = no result shown; [ ] = another dose, or the depositor's remark. Unless noted, no rule for the calls is given here.

SMILES	RGS4-Gao reg	Avidin fluor	GSH bead fluor	RGS16-Gao HTS	RGS7-Gao	RGS8-Gao	RGS-Gao	Avidin counter	RGS8-Gao confirm	RGS7-Gao confirm	RGS16-Gao conf	RGS4-Gao single	RGS19-Gao single
Cc1ccc(C)c(NC(=S)N/N=C2\CCc3ccccc32)c1	45*	2	x	47	u	60	x	0	97	96	98	97	113
Clc1ccc(Cl)c2sc(N3CCCC3)nc12	103	16	15	104	99	103	x	x	x	x	x	x	x
Cc1ccc(-n2c(SCC(=O)Nc3nccs3)nc3c(c2=O)SCC3)cc1	97	12	40	100	97	101	x	x	x	x	x	x	x
NS(=O)(=O)c1cccnc1Nc1c(Cl)cccc1Cl	208*[activator]	108*	202*	213*[activator]	179*[activator]	128	x	0	104	108	106	106	103
Oc1ccc(/C=C/c2nc(-c3ccccc3O)n(-c3ccccc3)n2)cc1	94	9	9	94	95	98	x	x	x	x	x	x	x
C#CCNC(=O)C1=C[C@H](C2CCCCC2)[C@@H](CCCO)[C@H](OCC)O1	52	2	20	41	38*	44*	52*	0	99	98	102	100	117
CN(C)C(CNC(=S)Nc1cccc(Cl)c1)c1ccccc1 (stereo not drawn)	98	8	12	98	99	101	x	x	x	x	x	x	x
Cc1ccc(N2C(=O)c3cccc4c(Oc5ccccc5[N+](=O)[O-])ccc(c34)C2=O)c(C)c1	121	14	2	235*[activator]	122	126	121*	1	107	110	107	108	115
CCN(CC)CCNc1ccc2nnc(CCNS(=O)(=O)c3ccc(C)cc3)n2n1	20*	3	9	11*	16*	15*	x	0	100	67*	91	77	106
O=C(Nc1ccc(Cl)cc1)Nc1cc([N+](=O)[O-])ccc1F	98	4	9	103	98	101	x	x	x	x	x	x	x
COc1ccc(-c2cn3c(C)c(C(=O)Nc4cccc(C)n4)sc3n2)cc1	110	198*	22	105	181*[activator]	97	110*	0	93	95	89	90	91
O=C(O)CCCC(=O)N1CCC(C(O)(c2ccccc2)c2ccccc2)CC1	102	8	18	107	95	93	x	-1	103	96	100	99	101
CCCn1c(SCC(=O)Nc2ccccc2Oc2ccccc2)n[nH]c1=O	78	1	42	-28*	84	83	78*	1	103	102	100	100	112
CCC(CO)NCCNC(CC)CO (stereo not drawn)	27*	10	11	-120	61	86	x	1	99	89	98	95	79
COc1ccc(CNC(N)=O)cc1OC	101	12	52	102	103	102	x	x	x	x	x	x	x
Cc1nn(-c2cc(N3CCOCC3)ccc2[N+](=O)[O-])c(=O)c2ccccc12	110	67*	17	101	161*[activator]	100	110*	-2	106	93	106	102	105
Cc1cccc(CSc2ncccc2C(=O)O)c1	122	23	21	285*[activator]	105	135	122*	2	96	93	91	93	70
CC(=O)N1CCN(C(=S)NCc2ccccc2)CC1	110	6	16	257*[activator]	106	138	110*	-2	99	102	97	97	94
Cc1cccc(C)c1OCC(O)CNC(C)C (stereo not drawn)	98	2	40	37	100	88	x	x	x	x	x	x	x
Cc1ccc(S(=O)(=O)NCCc2nnc3ccc(SCC(=O)Nc4nc(C)cs4)nn23)cc1	102	4	8	102	99	101	x	x	x	x	x	x	x
C=C(C)CCC1(C)NC(=O)N(c2ccccc2)N1 (stereo not drawn)	41*	1	x	52	u	79	x	0	97	95	96	96	93
O=S(=O)(NCC1CCCO1)c1ccc(Cl)nc1 (stereo not drawn)	x	x	x	x	x	x	x	-2	109	109	108	109	105
O=C1NC(=O)/C(=C/c2cccc(O)c2)N1	x	x	x	x	x	x	x	-1	98	95	98	98	95
Fc1ccc(CO/N=C2\CCCc3nonc32)cc1	102	5	11	100	102	102	x	x	x	x	x	x	x
Cc1c(Cl)cccc1NC(=O)C1Cc2ccccc2CN1C(=O)c1ccccc1 (stereo not drawn)	99	14	19	96	97	99	x	x	x	x	x	x	x
SMILES	RGS4-Gao reg	Avidin fluor	GSH bead fluor	RGS16-Gao HTS	RGS7-Gao	RGS8-Gao	RGS-Gao	Avidin counter	RGS8-Gao confirm	RGS7-Gao confirm	RGS16-Gao conf	RGS4-Gao single	RGS19-Gao single
Cc1cccc(-c2nc3cc(NC(=O)C4CCCO4)ccc3o2)c1 (stereo not drawn)	109	17	10	179*[activator]	107	119	109*	0	104	104	109	104	99
CC(C)(C)NC(=O)c1cccc2c1OC(C)(C)C2	87	1	12	20*	89	66	87*	0	98	94	100	98	80
Cc1ccc(OCc2nnc(SCC(=O)Nc3ccc4c(c3)OCO4)n2C)cc1	94	11	66	93	98	99	x	x	x	x	x	x	x
O=C1CC(c2ccc(F)cc2)CC2=C1C(c1ccc([N+](=O)[O-])o1)Nc1ccccc1N2 (stereo not drawn)	106	6	x	104	u	104	x	x	x	x	x	x	x
O=C(NCCCN1CCCC1)C1CCN(C(=O)c2cc3sccc3n2Cc2ccc(F)cc2)CC1	134	193*	31	262	181*[activator]	121	134*	x	x	x	x	x	x
Nc1ccc(-c2nc3c(Cl)cc(N)cc3[nH]2)cc1	78	1	2	89	26*	63	78*	1	103	100	107	101	128
